# FBPA Giardia inh – qHTS Assay for Inhibitors of Fructose-1,6-bisphosphate Aldolase from Giardia Lamblia. A8B2U2. purified Giardia FBPA. Potency, µM (series often up to 59.6 µM), actives largely listed as inhibitors. 0.71% of 290,000 active; further: nearly all actives have a fitted effect of over 55% in size
#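 40 nM FBPA preincubated 10 min at RT with compound (up to 57.5 uM final), then substrate plus GAPDH/TPI/NAD/arsenate coupling and diaphorase/resazurin added. Fluorescence read after 20 min at RT, 525/598 nm.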
# RE007 growth inh – qHTS Assay for Inhibitors of the HIV-1 protein Vpr; Potency, µM (series often up to 92.2 µM), actives largely listed as inhibitors; S. pombe RE007 Vpr strain, BacTiter-Glo ATP luminescence, 24 h; 0.21% of 360,000 active; active means well fitted falling curve with a large enough effect; inconclusive means small, poorly fitted or top-dose-only effect; inactive means no such curve, though single readings can be large or run the other way; further: nearly all actives have a fitted effect of over 50% in size
#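 Fission yeast RE007 carrying one integrated HIV-1 vpr copy, seeded at OD 0.01 in PMG+AL medium with 23 nL pinned compound. Grown 24 h at 30 degrees; viability read by BacTiter-Glo luminescence after 5 min.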
# Cycloheximide cs – Cycloheximide Counterscreen for Small Molecule Inhibitors of Shiga Toxin. cell reporter, cycloheximide protein synthesis inhibition counterscreen. AID 2314, 2010. 12% of 300,000 active. max response, %; in the data active means max response mostly above about 13%, no sharp cut-off; inactive means mostly below about 14%; further: read at 38.3 µM for the half of the compounds with a filed dose
# Tb PYK inh – qHTS of Trypanosoma Brucei Inhibitors | pyruvate kinase (Trypanosoma brucei), Q57TT1 | TbPYK enzyme, Kinase-Glo Plus ATP luminescence, 45 min | Potency, µM (series often up to 76.8 µM), most hits filed as inhibitors | 0.12% of 410,000 active; further: nearly all actives have a fitted effect of over 50% in size
#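 Glycolytic pyruvate kinase of T. brucei was incubated with substrate, test compound and 130 uM ADP for 45 minutes at room temperature. Luminescent Kinase-Glo Plus signal was measured after 10 minutes.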
# LmPK inhibitor – qHTS Assay for Inhibitors of Leishmania Mexicana Pyruvate Kinase (LmPK). Potency, µM (doses to about 57.5 µM), actives largely listed as inhibitors. purified LmPK, Kinase-Glo ATP luminescence, 1 h. 0.37% of 290,000 active. AID 1721, 2009. Q27686
# Target sequence (Q27686 whole entry, looked up): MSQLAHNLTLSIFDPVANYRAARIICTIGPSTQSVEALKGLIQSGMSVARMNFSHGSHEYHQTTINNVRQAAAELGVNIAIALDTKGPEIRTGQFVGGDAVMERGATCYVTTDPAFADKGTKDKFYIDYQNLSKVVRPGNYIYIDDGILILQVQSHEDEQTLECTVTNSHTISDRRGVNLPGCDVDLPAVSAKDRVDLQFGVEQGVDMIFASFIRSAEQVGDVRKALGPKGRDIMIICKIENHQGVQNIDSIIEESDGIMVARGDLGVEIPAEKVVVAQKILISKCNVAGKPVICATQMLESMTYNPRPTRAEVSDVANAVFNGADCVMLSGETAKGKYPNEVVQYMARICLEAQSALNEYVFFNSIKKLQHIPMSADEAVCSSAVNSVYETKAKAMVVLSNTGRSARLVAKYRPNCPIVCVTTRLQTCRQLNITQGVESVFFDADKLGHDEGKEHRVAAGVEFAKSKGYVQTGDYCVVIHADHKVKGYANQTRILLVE
#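 Screened at intermediate enzyme activity to detect both inhibitors and activators: LmPK at 0.1 nM, with a 0.5 nM enzyme column as activation reference. PEP 0.5 mM, ADP 0.1 mM; ATP detected by luminescence after 1 h.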
# Shiga inhibitor – A qHTS for Small Molecule Inhibitors of Shiga Toxin | Vero cells, Shiga toxin protein synthesis inhibition reporter | 9.2% of 290,000 active | inhibition, % at 38.7 µM | AID 2315, 2010; in the data active means inhibition mostly above about 28%, no sharp cut-off; inactive means mostly below about 43%
# Hits are given with their value; – = inactive; ? = inconclusive; · = no result shown; + = active, no number; [ ] = dose if it differs, or a comment. The sample as a whole holds a higher share of hits than the screen did. Unless noted, the call rests on the fitted dose curve; in most records, active means well fitted curve in the direction sought with a large enough effect; inconclusive means small, poorly fitted or top-dose-only effect, or another doubt; inactive means no such curve, though single readings can be large; an effect the other way counts as inactive or inconclusive.
SMILES,FBPA Giardia inh,RE007 growth inh,Cycloheximide cs,Tb PYK inh,LmPK inhibitor,Shiga inhibitor
CC(=O)Nc1ncc([N+](=O)[O-])s1,·,·,·,–,·,·
Cc1ccc(C(=O)Nc2nc(-c3ccccn3)cs2)s1,·,?,·,–,·,·
COc1ccccc1C1CCN(Cc2cccc([N+](=O)[O-])c2)CC1,–,–,–,–,–,–
Cc1ccc(S(=O)(=O)N(CC(=O)NCc2ccc(F)cc2)C(=O)N2CCN(C)CC2)cc1,·,–,·,–,·,·
O=C(Cn1nnc2ccccc21)OCC(=O)c1ccc(F)cc1,–,–,9.4,–,–,–
CCCCOC(=O)c1ccc(NC(=O)/C(C#N)=C/c2ccc(-c3ccccc3)o2)cc1,·,·,·,–,·,·
Cc1ccc(C)n1-c1ccc(N2CCOCC2)cc1,?,–,21.9,–,–,–
O=C(c1cc(COc2ccc(F)cc2Cl)on1)N1CCc2sccc2C1,·,–,26.4,–,–,43.1
Cc1cccc(-n2c(CNC(=O)c3cccc([N+](=O)[O-])c3C)n[nH]c2=S)c1,–,–,–,8.91µM,–[11.5 µM],–
CC(=O)c1ccc(NC(=O)c2ccccc2Sc2ncnc3sc(C)c(C)c23)cc1,–,–,17,–,–,+
Clc1cccc(Cl)c1Cn1cnc(=NCc2ccco2)c2[nH]cnc21,–,–,21.8,–,–,–
CCC(CCC(C)C1CCC2C3CC=C4CC(OC(C)=O)CC[C@@]4(C)C3CC[C@@]12C)C(C)C (some centres not stated),–,·,·,·,·,·
Cc1ccc(NC(=O)c2ccccc2-c2ccccc2C(=O)O)cc1,–,–,–,–,–,–
O=C(O)c1cc(N/N=C/C=C/c2ccccc2[N+](=O)[O-])ccc1Cl,–,–,42,–,–,68
O=C1CCC/C1=c1\s/c(=C/c2cccnc2)c(=O)n1-c1ccccc1,·,–,·,–,·,·
O=c1c2ccccc2ncn1Cc1ccc(Cl)cc1,–,–,–,–,–,–
COCCCNC(=O)c1ccc2nc(Cc3ccc(OC)cc3)oc2c1,–,–,32,–,–,–
CCCCC(=O)N1CCN(c2nc3ccc(Cl)cc3s2)CC1,·,–,45.2,–,–,43.1
COCCN(C(=O)CSc1nnc(Nc2ccccc2F)s1)c1c(N)n(Cc2ccccc2)c(=O)[nH]c1=O,–,–,–,–,–,–
Cc1ccccc1CC(=O)N1CCCC(CCC(=O)N2CCN(c3ccccn3)CC2)C1 (configuration not stated),–,–,–,–,–,–
COc1ccc(CNC(=O)CCCn2nc(C)c([N+](=O)[O-])c2C)cc1OC,–,–,47.1,–,–,188.8
Cc1ccc(NCC(=O)N/N=C\c2cccc(O)c2)cc1,–,–,17.7,–,–,–
COc1cccc(OC)c1C(=O)Nc1nc(-c2ccccc2)cs1,–,–,–,–,–,·
CN(C)c1ccc(/C=C/c2ccc3ccccc3[n+]2C)cc1,–,·,19,?,14µM,–
COc1ccc(N2CCN(C(=O)c3cc4c(-c5ccccc5F)nn(C)c4s3)CC2)cc1,·,·,·,–,·,·
SMILES,FBPA Giardia inh,RE007 growth inh,Cycloheximide cs,Tb PYK inh,LmPK inhibitor,Shiga inhibitor
CCCCn1nc(C(=O)NNC(=O)c2ccncc2)c2ccccc2c1=O,·,–,40.2,–,–,20.2
C=CCn1c(NS(=O)(=O)c2ccccc2)c(S(=O)(=O)c2ccc(C)cc2)c2nc3ccccc3nc21,0.14µM,–,–,–,–,–
Nc1ncnc2c1ncn2[C@@H]1O[C@H](CNS(=O)(=O)c2ccc3c(c2)CCN(C(=O)C(F)(F)F)C3)[C@@H](O)[C@H]1O,·,–,·,–,·,·
COc1cc(CN(C(=O)c2oc3ccccc3c2C)C2CCS(=O)(=O)C2)cc(OC)c1OC (configuration not stated),·,·,·,–,·,·
Cc1cc(C)cc(Nc2ccc(C(=O)O)cc2N)c1,–,–,52,–,–,48
Cc1ccc(-c2nc3c4ccccc4ccn3c2CN2CCCCC2)cc1,–,–,32,–,–,59
Cc1ccc(C(=O)c2nc3c(n2O)CCCC3)cc1,–,–,–,–,–,–
O=C(Nc1nc(-c2nc3ccccc3s2)cs1)c1ccco1,–,–,30,–,–,66
CCOC(=O)c1ccc(NC(=O)C(CC)Sc2nc3ncccc3[nH]2)cc1 (configuration not stated),·,·,·,–,·,·
COc1cc(OC)cc(-c2nc3nc(C)c(CCC(=O)Nc4ccc(Cl)cc4)c(C)n3n2)c1,·,·,·,–,·,·
O=C1c2cccc3c(N4CCCCC4)ccc(c23)C(=O)N1c1cccc(O)c1,–,–,61,–,–,90
O=[N+]([O-])c1cccc(C2(O)COc3ccccc3O2)c1 (configuration not stated),–,–,–,–,–,–
Cc1cccc(-n2c(=O)c3ccccc3n(Cc3ccc(F)cc3)c2=O)c1,·,·,·,–,·,·
N=c1oc2cc(O)ccc2cc1C(=O)Nc1nc2ccccc2s1,–,–,64.2,–,–,–
Cc1cc(=O)[nH]c(N/N=C/c2ccccc2Cl)n1,–,–,–,–,–,–
Cc1cc(C)c2c(c1)/C(=N/NC(=O)c1cc(C)oc1C)CCC2,–,–,36.0,–,–,–
CCOC(=O)c1c(NC(=O)c2ccn(CC)n2)sc2c1CCC2,–,–,–,–,–,–
O=C(Nc1nccs1)c1ccc(COc2ccc(Cl)cc2)o1,–,–,29.9,–,–,55.1
CCN(CC)c1nc2c(S(=O)(=O)c3ccccc3)nnn2c2ccc(Cl)cc12,·,·,·,–,·,·
CC1=CC(C)C2(COC(=O)Nc3ccccc3)COC(C)C1C2C (configuration not stated),–,–,13,–,–,–
CCCc1cc(=O)[nH]c(SCC(=O)N2N=C(c3ccc(Cl)cc3)CC2c2ccco2)n1 (configuration not stated),–,–,–,–,–,–
O=C(CCNc1ccccc1)c1ccc2c(c1)OCO2,–,32µM,63,–,–,71
Nc1[nH]ncc1-c1ccccc1,–,–,–,–,–[11.5 µM],–
O=C(CCc1nnc(CCCCc2ccccc2)o1)NCCCc1cccnc1,–,–,–,–,–,–
COc1ccc(/C=C2\CCc3ccccc3C2=O)cc1Cn1nc(C)cc1C,–,–,21,–,–,–
C[C@@H]1CN([C@H](C)CO)C(=O)CCCn2cc(nn2)CO[C@H]1CN(C)S(=O)(=O)c1ccc2ccccc2c1,·,–,·,–,·,·
O=c1oc2ccc3ccccc3c2cc1-c1nnc(-c2cccs2)o1,–,–,25.3,–,–,–
Clc1ccc(OCc2cn3cccnc3n2)c2ncccc12,–,–,34.9,–,–,100.6
Oc1ccccc1-c1nnc2n1CCCCC2,–,–,–,–,–,–
